Source: the supplement of paper PMC10338343
± gives the standard deviation.

Key:
[1] = tested on: MILI (PIWIL2) piRISC loaded with L1MC piRNA (26 nt); experiment: pre-steady-state target cleavage rate (min^-1); guide: L1MC piRNA 5'p-UAACUAAAUACUAUGCAAGCUGUAGG; higher = faster piRNA-guided slicing of the target
Summary of the method: (§1)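 A transcribed, DNA-blocked target RNA library (0.1 nM) and 1 nM active affinity-purified piRISC bearing one synthetic guide were incubated in HEPES–potassium acetate buffer at 33 °C for 0–8 or 0–960 min, either with or without 500 nM GTSF1 partner protein. Uncleaved targets were sequenced, normalised to depth and to weakly complementary targets, and pooled over three trials, with k3 capped at 0.0001 min^-1. The pre-steady-state cleavage rate was derived with a burst-and-steady-state fit.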

[2] = tested on: EfPiwi piRISC loaded with L1MC piRNA (26 nt); experiment: pre-steady-state target cleavage rate (min^-1); auxiliary factor: 500 nM Ephydatia muelleri Gtsf1; guide: L1MC piRNA 5'p-UAACUAAAUACUAUGCAAGCUGUAGG; MIWI and MILI are mouse PIWI proteins and EfPiwi is from a freshwater sponge; tags in brackets are library labels; higher = faster piRNA-guided slicing of the target
Summary of the method: as §1

[3] = auxiliary factor: 500 nM mouse GTSF1
[4] = auxiliary factor: none (no GTSF1)

| Sequence | pre-steady-state target cleavage rate [1, 3] | pre-steady-state target cleavage rate [1, 4] | pre-steady-state target cleavage rate [2] |
| --- | --- | --- | --- |
| UCCUGGUACGGCUUGCAUAGUAUUUAGUUA | 0.195 ± 0.03 | 0.0133 ± 0.0047 | 0.00921 ± 0.0043 |
| UCCUCCUACAGCUUGCAUAGUAAUUUAGUUA | 0.199 ± 0.019 | 0.00674 ± 0.0025 | 0.00821 ± 0.0033 |
| UCCUCCAACAGCUUGCAUAGUAUUUUCAAA | 0.0817 ± 0.015 | – | 0.00396 ± 0.0027 |
| UCCUGCUACAGCUUGCAUAGUAAUUUGUUA | 0.245 ± 0.053 | – | 0.00579 ± 0.002 |
| UCCUGGAUGAGCUUGCAUUGUAUUUAGAUA | 0.156 ± 0.038 | – | 0.00248 ± 0.0021 |
| UCCUGGUACAGCUUGCAUUGUAAUUAGUUA | 0.0918 ± 0.016 | – | 0.00313 ± 0.0023 |
| UCCUGGAUGAGCUAGCAUAGAAUUUAGUUA | 0.0337 ± 0.011 | – | 0.00286 ± 0.0026 |
| UCCUCCUACAGCUUGCAUAGUAUUGUAGUUA | 0.166 ± 0.045 | – | 0.0032 ± 0.0012 |
| UCCUGGAUCAGCUUGCCAUAGUAUUUAGUUA | 0.0992 ± 0.014 | – | 0.00658 ± 0.0025 |
| UCCUGGUACAGCUUGCAAUAGUAUUUAGUUA | 0.0322 ± 0.0093 | 0.00408 ± 0.0024 | 0.00587 ± 0.0028 |
| UCCUGGAUCUGCUUGCAAAGUAUUUAGUUA | 0.0598 ± 0.013 | 0.0085 ± 0.0023 | 0.0405 ± 0.011 |
| UCCUGCUACACGAUGCAUAGUAUUUAGUAA | 0.257 ± 0.032 | 0.00703 ± 0.0026 | 0.00352 ± 0.0024 |
| UCCUGGUACAGCUAUGCAUAGUAUUUAGUUA | 0.259 ± 0.016 | 0.0112 ± 0.0038 | 0.0292 ± 0.0094 |
| UCCUCCUACAGCUUGCAUAGUAUUUUCAUA | 0.091 ± 0.02 | – | 0.00665 ± 0.0037 |
| UCCUGGUACAGCUGGCAUAGUAUUUAGUUA | 0.199 ± 0.022 | 0.0121 ± 0.0031 | 0.0113 ± 0.0038 |
| UCCUGGAACAGGUUGCAUAGUAUUUAGAAA | 0.163 ± 0.026 | – | 0.00261 ± 0.0017 |
| UCCUGGAUGUGCUUGCAUAGUAUUCAGUUA | 0.0572 ± 0.015 | – | 0.00279 ± 0.0024 |
| UCCUCCUACAGGUUGCAUAGUAUUUAGAUA | 0.123 ± 0.017 | – | 0.00362 ± 0.00095 |
| UCCUGGAUGUGCUUGGCAUAGUAUUUAGUUA | 0.19 ± 0.057 | – | 0.00458 ± 0.0029 |
| UCCUCCUACAGCUUGCAUAGUAUUAUGAAA | 0.115 ± 0.029 | – | 0.00358 ± 0.0025 |
| UCCUCCUACAGCUUGCAUAGUAAUUACAAA | 0.18 ± 0.039 | – | 0.00353 ± 0.0025 |
| UCCUGCUACAGCUUGCAAAGUUUUUAGUUA | 0.0201 ± 0.0069 | – | 0.00207 ± 0.002 |
| UCCUCCUACAGCUUGCAUAGUUUUUAGAUA | 0.0768 ± 0.022 | – | 0.00341 ± 0.0022 |
| UCCUCCUACAGCUUCCAUAGUAUUUAGUUA | 0.0831 ± 0.025 | – | 0.0042 ± 0.0019 |
| UCCUCCUACAGCUUGCAUACUAUUUAGAUA | 0.0353 ± 0.01 | – | 0.00315 ± 0.0027 |

| Sequence | pre-steady-state target cleavage rate [1, 3] | pre-steady-state target cleavage rate [1, 4] | pre-steady-state target cleavage rate [2] |
| --- | --- | --- | --- |
| UCCUGGAUGUCCUUGCAUAGUAUUUAGUUC [g2:g19:cont:t1C] | 0.0893 ± 0.011 | 0.00931 ± 0.0026 | 0.00867 ± 0.0028 |
| UCCUGGAACAGCUAGCAUAGUAUUUACAAA | 0.0718 ± 0.019 | – | 0.00337 ± 0.0029 |
| UCCUGGAACAGCUUGCAUACUAUUUUGUUA | 0.0261 ± 0.0092 | – | 0.00252 ± 0.0023 |
| UCCUGGAACAGCUUGCAUAGUAUUUAGUA | 0.191 ± 0.02 | – | 0.00384 ± 0.0024 |
| UCCUGGAUGUCGAACGUAUCUAUUUAUGUUA | – | < 0.0001 | < 0.0001 |
| UCCUGCUACAGCUUGCAUAGAAUUUAGAAA | 0.0373 ± 0.015 | – | 0.00251 ± 0.0016 |
| UCCUGGAUCUGCUUCCAUAGUAUUUAGUUA | 0.0239 ± 0.0067 | – | 0.00326 ± 0.0022 |
| UCCUGGUACAGCUUGCAUAGUAAUUACAAA | 0.021 ± 0.0095 | – | 0.00331 ± 0.0026 |
| UCCUGCUACAGCUUGCAUAGAAUUUAGAUA | 0.0657 ± 0.021 | – | 0.00319 ± 0.0012 |
| UCCUCCUACAGCAUCCAUAGUAUUUAGUUA | 0.175 ± 0.042 | – | 0.00359 ± 0.0017 |
| UCCUGGAUCAGCUUGCAUAGUAUUUUCAAA | 0.0677 ± 0.013 | – | 0.00307 ± 0.0027 |
| UCCUGCUACUGCUUGCAUAGUAUAUAGUUA | 0.121 ± 0.018 | – | 0.00619 ± 0.0031 |
| UCCUCCUACAGCUUGCAUAGAAUUUAGUAA | 0.148 ± 0.035 | – | 0.00443 ± 0.0022 |
| UCCUGCUACAGCUUGCAUAGUUUUUAGUAA | 0.0393 ± 0.011 | – | 0.00424 ± 0.0013 |
| UCCUCCUACAGCUUGCAGUAGUAUUUAGUUA | 0.0101 ± 0.0053 | – | 0.00539 ± 0.0033 |
| UCCUGCUACAGCUUGCAUAUAUUUAGUUA | 0.046 ± 0.011 | – | 0.00528 ± 0.0031 |
| UCCUCGAUCAGCUUGCAUAGUAUUUUCAAA | 0.0652 ± 0.014 | – | 0.00433 ± 0.0023 |
| UCCUCCUACAGCUUGCAUAGUAUAUAGAAA | 0.105 ± 0.028 | – | 0.00329 ± 0.0015 |
| UCCUGCUACAGCUUGGAUAGUAAUUAGUUA | 0.204 ± 0.021 | – | 0.00773 ± 0.0024 |
| UCCUCCUACAGCUUGCAUAGAUUUUAGUAA | 0.0588 ± 0.015 | – | 0.00392 ± 0.0025 |
| UCCUCGUACAGCUUGCAUAGUAUUUUCAAA | 0.0759 ± 0.02 | – | 0.0038 ± 0.0029 |
| UCCUCCAUCAGCUUGCAUAGUAUUUAGAAA | 0.0615 ± 0.017 | – | 0.00539 ± 0.0026 |
| UCCUGGAUCAGCUUGCAUAGUAUUAAGUAA | 0.178 ± 0.03 | – | 0.00602 ± 0.0026 |
| UCCUGGAUCAGCUUGCAAUAGUAUUUAGUUA | 0.00703 ± 0.0039 | – | 0.0153 ± 0.0038 |
| UCCUCGUACAGCUUGCAUAGUAUUUACAAA | 0.105 ± 0.025 | – | 0.00271 ± 0.0024 |

| Sequence | pre-steady-state target cleavage rate [1, 3] | pre-steady-state target cleavage rate [1, 4] | pre-steady-state target cleavage rate [2] |
| --- | --- | --- | --- |
| UCCUGGUUCAGCUUCCAUAGUAUUUAGUUA | 0.0301 ± 0.012 | – | 0.00303 ± 0.0021 |
| UCCUGCUACAGCUUGGAUAGUAUUUAGAAA | 0.0121 ± 0.0049 | – | 0.00242 ± 0.0021 |
| UCCUGGAAGAGCUUGCAUAGUAUUUACAAA | 0.0536 ± 0.02 | – | 0.00396 ± 0.0018 |
| UCCUCCUACAGCUUGCAUAGAAUUUAGUUA | 0.1 ± 0.021 | – | 0.0078 ± 0.0023 |
| UCCUGCUACAGCUUGCAUAGUAAUUACAAA | 0.0901 ± 0.029 | – | 0.00259 ± 0.0018 |
| UCCUGGAUGUCCUUGCAUAGUAUUUAGAAA | 0.0838 ± 0.021 | – | 0.00278 ± 0.0022 |
| UCCUGGAACAGCUUGCAUAGUAUUUAGAAA | 0.0838 ± 0.015 | – | 0.00395 ± 0.0012 |
| UCCUGGUACACCUUGCAUAGUAUUUAGAAA | 0.13 ± 0.043 | – | 0.0037 ± 0.0035 |
| UCCUCCUACAGCUUGCAUAGUAUUAACUUA | 0.0722 ± 0.018 | – | 0.00459 ± 0.0029 |
| UCCUGCUACAGCUUGCAUAGUAUUUUCUAA | 0.0874 ± 0.021 | – | 0.00646 ± 0.0026 |
| UCCUGCUACAGCUUGCAUACUAUUUAGUAA | 0.0862 ± 0.018 | – | 0.00476 ± 0.0026 |
| UCCUGGUACAGCUUGCAUAGUAUUGAGUUA | 0.155 ± 0.032 | – | 0.00418 ± 0.0024 |
| UCCUGCUACAGCUUGCAUAGUAUUUAGUA | 0.335 ± 0.07 | – | 0.00529 ± 0.0019 |
| UCCUGCUACAGCUUGCAUACUAUUAAGUUA | 0.0719 ± 0.018 | – | 0.00453 ± 0.0019 |
| UCCUCCUACACGUUGCAUAGUAUUUAGAAA | 0.161 ± 0.029 | – | 0.00396 ± 0.003 |
| UCCUGCUACAGCUUGCAAAGUAUUUAGAUA | 0.0895 ± 0.012 | – | 0.00421 ± 0.0024 |
| UCCUGGUACAGCUUGCUAUAGUAUUUAGUUA | 0.0224 ± 0.009 | – | 0.00339 ± 0.0031 |
| UCCUGGUACAGCUUGCAAAGUAUUUAGAUA | 0.118 ± 0.021 | – | 0.00431 ± 0.0026 |
| UCCUGCUACUGCUUGCAUAGUAUUUAGUAA | 0.146 ± 0.034 | – | 0.00464 ± 0.0016 |
| UCCUCGAACAGCUUGCAUAGUAUUUACAAA | 0.0992 ± 0.021 | – | 0.00433 ± 0.0025 |
| UCCUGGAACAGCUUGCAUAGUUUUUUGUUA | 0.0493 ± 0.014 | – | 0.00325 ± 0.0013 |
| UCCUGGAUGAGCUAGCAUAGUAUUUAGAAA | 0.209 ± 0.049 | – | 0.00297 ± 0.0019 |
| UCCUCCUACAGCUUGCUUAGUAUUAAGUUA | 0.116 ± 0.018 | – | 0.00459 ± 0.0031 |
